# In PubChem BioAssay AID1259415 (National Center for Advancing Translational Sciences (NCATS), 2018):
# The campaign covered roughly 410,000 compounds. About 18,000 (4.4%) were called active. Inconclusive results (about 7%) are left out. This is one part of a sample in which actives are shown more often than they occur. Cut-off read from the data, not from the text of the source: active = activity change below about -60%; inconclusive = no clear call, values can overlap the other calls; inactive = above about -39%.
# Assay: qHTS Assay for inhibitors of the human cytomegalovirus (HCMV)
# Conditions: HFF cells, HCMV-luciferase reporter, 72 h; at 57.5 µM; active compounds read low
# Summary of the method: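 Two-dose cell screen: HFF monolayers treated with compounds and infected with luciferase-expressing HCMV at 1 PFU/cell, 72 h at 37C, then lysed for luciferase measurement.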
# % is set by controls: 0 for no effect and ±100 for the full control effect.
row,SMILES,"activity change, negative = inhibition"
1,O=C(NCCc1ccccc1)c1cnc2sc(N3CCCC3)nn2c1=O,-22.6% (inactive)
2,COc1ccc(N2CCN(c3cc(C)nc4nncn34)CC2)cc1,-72.4% (active)
3,CC(C)CC(NS(=O)(=O)c1ccc2c(c1)oc(=O)n2C)C(=O)NCc1ccccc1Cl (stereo not drawn),-14.5% (inactive)
4,C=CCN(CC=C)S(=O)(=O)c1ccc(C(=O)Nc2sc3c(c2C(N)=O)CCCCC3)cc1,-93.4% (active)
5,Cc1ccc(C(=O)Nc2nc(N)n(-c3ccccc3)n2)cc1,68.4% (inactive)
6,Fc1ccc(OCc2nn3c(Cn4nnc5ccccc54)nnc3s2)cc1,-1.96% (inactive)
7,Fc1ccc(-n2ncc3c(Nc4ccc(Oc5ccccc5)cc4)ncnc32)cc1,-35.2% (inactive)
8,CC(C)CNC(=S)NNC(=O)c1ccccc1OC(F)F,2.34% (inactive)
9,COc1cccc(CN2CCc3nc(SCC(=O)Nc4ccccc4)[nH]c(=O)c3C2)c1,4.11% (inactive)
10,Cc1ccc(CN2CCc3nc(N4CCN(C)CC4)ncc3C2)cc1,-6.43% (inactive)
11,CC(Nc1ccc(-c2nc(-c3ccco3)no2)cc1[N+](=O)[O-])c1ccccc1 (stereo not drawn),41.2% (inactive)
12,CC(=O)c1ccc(NC(=O)c2sc3nc4n(c(=O)c3c2C)CCCCC4)cc1,23.1% (inactive)
13,COc1cccc(N2CC(NS(=O)(=O)c3ccc(Cl)cc3)CC2=O)c1 (stereo not drawn),-10.8% (inactive)
14,O=C(Nc1cccc2c1N(C(=O)c1ccco1)CCC2)c1ccco1,-39.1% (inactive)
15,COc1cc(C(CC(=O)NCCC(C)C)N2Cc3ccccc3C2=O)cc(OC)c1OC (stereo not drawn),22.7% (inactive)
16,COc1ccc(-n2ccnc(NCCc3ccc(Cl)cc3)c2=O)cc1OC,-27.6% (inactive)
17,Cc1nnc(NC(=O)CSc2nc3c([nH]c4ccccc43)c(=O)n2-c2cccc(Cl)c2)s1,-12.8% (inactive)
18,C=CCOc1c(CNn2cn[nH]c2=S)cccc1OC,-4.48% (inactive)
19,Cc1ccc(-n2ncc3c(NCCCn4ccnc4)ncnc32)cc1Cl,7.64% (inactive)
20,CC(=O)Nc1c2c(nn1-c1ccc(C)cc1C)CS(=O)C2 (stereo not drawn),0% (inactive)

row,SMILES,"activity change, negative = inhibition"
1,CCOC(=O)[C@]12Cc3ccccc3[C@H]1N(C1CCCCC1)C(=O)c1cc(OC)ccc12,-101% (active)
2,COc1ccccc1/C=C/C1=NC(=C\N(C)C)/C(=O)O1,64.2% (inactive)
3,COc1cc(OC)c(NC(=O)c2nc(-c3ccncc3)no2)cc1Cl,-9.36% (inactive)
4,CCc1ccc(N(CC(=O)Nc2sc3c(c2C(=O)OC)CCCC3)S(C)(=O)=O)cc1,40.2% (inactive)
5,CCOC(=O)c1ccc(NC(=O)C2CCN(S(=O)(=O)c3ccc4c(c3)CCCC(=O)N4)CC2)cc1,-34.6% (inactive)
6,Cc1cc(=O)c2cc(C(=O)Nc3cccc(C)c3C)ccc2[nH]1,-7.29% (inactive)
7,COc1ccccc1N1CCN(c2ncnc3onc(-c4cccc(Cl)c4)c23)CC1,10.1% (inactive)
8,COC(=O)c1cccc(C(=O)N2CCCC(Nc3ccc4c(c3)OCCO4)C2)c1 (stereo not drawn),-15.6% (inactive)
9,CCCOc1ccc(Cl)cc1Nc1nc(NCCO)nc(N2CCCC2)n1,14.9% (inactive)
10,O=C(O)CSc1nccn1-c1cccc(Cl)c1,-24.9% (inactive)
11,COc1ccc(Cn2ccnc2SCC(=O)Nc2ccc3c(c2)OCO3)cc1,-2.47% (inactive)
12,Cc1c(Cl)cccc1NC(=O)Cn1cc(C(=O)c2cccs2)c2ccccc21,-95.6% (active)
13,CCOC(=O)c1ccn(S(=O)(=O)c2ccc(C)cc2)c1-c1ccccc1,-18.7% (inactive)
14,Cc1nn(C(C)C(=O)NCCc2ccccc2)c(=O)c2c1sc1ccccc12 (stereo not drawn),-39.3% (inactive)
15,CSc1ccc(CCNC(=O)c2ccc3c(c2)nc2n3CCOC2)cc1,11.7% (inactive)
16,Cc1ccc(OCCSc2nc3ccc(NC(=O)COc4ccc(C)cc4)cc3s2)cc1,7.69% (inactive)
17,COc1cc(OC)cc(-c2cc3ccc(F)cc3cn2)c1,59.6% (inactive)
18,COc1ccc(C(=O)N2CCN(c3ncccn3)CC2)cc1S(=O)(=O)N1CCOCC1,63% (inactive)
19,CCOC(=O)Cc1csc(NC(=O)CN(C)S(=O)(=O)c2ccc3c(c2)CCC(=O)N3)n1,14.5% (inactive)
20,CCOc1ccccc1CN1CCN(C2CCC2)CC1CCO (stereo not drawn),-93.5% (active)

row,SMILES,"activity change, negative = inhibition"
1,CCOC(=O)c1cccc(NS(=O)(=O)c2cc(-c3cnc(C)o3)ccc2OC)c1,-8.81% (inactive)
2,O=C(Nc1ccc(S(=O)(=O)NCC2CCCO2)cc1)c1ccc(F)cc1 (stereo not drawn),-71.5% (active)
3,Cn1cnnc1Sc1ccc(CN2CCN(C3CCCC3)C(CCO)C2)o1 (stereo not drawn),-68.7% (active)
4,CCCCCc1c(Cc2ccccc2)ncn1CCc1ccccc1OC,-93.7% (active)
5,CC(=O)N1CCc2cc(Br)cc(S(=O)(=O)CCC(=O)NCCc3ccc(Cl)cc3)c21,-23.8% (inactive)
6,FC(F)(F)c1nnc2c3ccccc3c(Cl)nn12,-86.4% (active)
7,COc1ccc(C2c3ccc(O)cc3Oc3ncn(CCCO)c(=N)c32)cc1OC (stereo not drawn),0% (inactive)
8,CCn1c(=O)c2cc(C(=O)NCCc3ccc(Cl)cc3)sc2c2ccccc21,-0.35% (inactive)
9,Cc1ccc(CNC(=O)CCNS(=O)(=O)c2ccc3c(c2)oc(=O)n3C)cc1,-1.91% (inactive)
10,COc1ccc(C(CCNCc2ccccc2F)c2ccc(F)cc2)cc1 (stereo not drawn),-62.4% (active)
11,S=C(Nc1ccc(Br)cc1Cl)NC1CCN(Cc2ccccc2)CC1,-84.5% (active)
12,Brc1ccc(Nc2c3c(nc4ncnn24)CCC3)cc1,-30.4% (inactive)
13,CCOc1ccc(/C(O)=C2/C(=O)C(=O)N(Cc3cccnc3)C2c2ccc(N(C)C)cc2)c(C)c1 (stereo not drawn),19.8% (inactive)
14,CCOC(=O)c1ccc(NC(=O)c2c(NCc3cccc(OC)c3)sc3c2CCC3)cc1,-1.86% (inactive)
15,COc1ccccc1CNC(=O)c1ccc(-n2c(C)cc3c2CCCC3)cc1,-28.5% (inactive)
16,CCS(=O)(=O)N1CCc2cc(C(=O)NCc3ccc(OC)cc3)ccc21,21.8% (inactive)
17,O=C(CC1N=C2c3ccccc3N=C(SCc3ccc(F)cc3)N2C1=O)NCc1cccs1 (stereo not drawn),30.3% (inactive)
18,COc1ccccc1N(CC(=O)N/N=C(\C)c1ccccc1O)S(=O)(=O)c1ccc(C)cc1,-68.7% (active)
